Experiment in all cases: DAPPL (digital affinity profiling via proximity ligation, sequencing); 10 mM Tris-HCl pH 7.5, 50 mM NaCl, 1 mM DTT, 4% glycerol, room temperature, 30 min; GST-TFs on glutathione beads, 16-mer random dsDNA library, 0.1% formaldehyde crosslink after washing; high values mean tight binding
Holding throughout (details): protein: recombinant; tags: N-terminal GST; dsDNA, one strand shown

The target of assay [1] is T1, FLI1 (Homo sapiens, UniProt Q01543 1-452).
T1 sequence: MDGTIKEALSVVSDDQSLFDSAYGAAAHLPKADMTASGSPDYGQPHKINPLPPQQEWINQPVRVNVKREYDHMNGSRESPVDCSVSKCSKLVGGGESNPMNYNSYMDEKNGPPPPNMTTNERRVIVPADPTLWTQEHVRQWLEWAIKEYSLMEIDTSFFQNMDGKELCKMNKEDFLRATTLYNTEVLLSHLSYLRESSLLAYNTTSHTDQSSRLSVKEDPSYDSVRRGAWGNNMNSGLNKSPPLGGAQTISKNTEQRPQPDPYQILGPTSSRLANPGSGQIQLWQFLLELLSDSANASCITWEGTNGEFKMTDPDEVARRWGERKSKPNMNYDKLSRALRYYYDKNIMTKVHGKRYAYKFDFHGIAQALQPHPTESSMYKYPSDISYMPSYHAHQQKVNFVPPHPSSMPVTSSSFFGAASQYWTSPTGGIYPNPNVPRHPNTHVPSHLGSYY
Put shortly:
(§1)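 Binding signal is given per hexamer as its read frequency for a factor divided by its frequency in the tag-only sample. GST-fused human transcription factors were expressed in yeast, captured on glutathione beads, barcoded with DNA and pooled with that sample, then incubated with 200 nmole of a 16-mer random double-stranded DNA library in Tris/NaCl/DTT/glycerol buffer for 30 min at room temperature. The pools were then washed, crosslinked, proximity-ligated, amplified by PCR and sequenced on an Illumina NextSeq500.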

Assay [2] concerns the target T2, ELK1 (Homo sapiens, UniProt P19419 1-428).
T2 sequence: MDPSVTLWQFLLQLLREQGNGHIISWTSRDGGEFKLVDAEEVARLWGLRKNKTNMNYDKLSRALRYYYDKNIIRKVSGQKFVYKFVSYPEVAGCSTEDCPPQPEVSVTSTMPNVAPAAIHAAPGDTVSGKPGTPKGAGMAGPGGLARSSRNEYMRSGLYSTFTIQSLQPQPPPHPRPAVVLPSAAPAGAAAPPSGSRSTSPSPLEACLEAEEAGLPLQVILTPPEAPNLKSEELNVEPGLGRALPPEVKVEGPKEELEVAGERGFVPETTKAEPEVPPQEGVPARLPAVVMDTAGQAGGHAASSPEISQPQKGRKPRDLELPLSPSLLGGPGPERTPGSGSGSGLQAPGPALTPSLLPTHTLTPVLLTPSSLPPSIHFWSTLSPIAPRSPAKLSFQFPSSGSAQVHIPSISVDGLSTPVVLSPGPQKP
The essentials: as §1

Assay [3] addresses T3, GABPA (Homo sapiens, UniProt Q06546 1-454).
T3 sequence: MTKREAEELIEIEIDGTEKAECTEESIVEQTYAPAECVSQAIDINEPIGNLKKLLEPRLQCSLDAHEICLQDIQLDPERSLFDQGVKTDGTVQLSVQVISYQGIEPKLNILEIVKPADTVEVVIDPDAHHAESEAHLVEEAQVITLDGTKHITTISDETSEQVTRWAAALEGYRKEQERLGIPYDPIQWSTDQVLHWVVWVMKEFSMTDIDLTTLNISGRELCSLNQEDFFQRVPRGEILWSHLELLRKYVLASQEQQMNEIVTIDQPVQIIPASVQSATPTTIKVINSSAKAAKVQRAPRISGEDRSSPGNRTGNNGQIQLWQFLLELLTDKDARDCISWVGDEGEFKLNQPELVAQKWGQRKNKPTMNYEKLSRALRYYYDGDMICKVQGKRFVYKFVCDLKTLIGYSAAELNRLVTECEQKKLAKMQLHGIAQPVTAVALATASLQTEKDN
The essentials:
as §1

For assay [4], the target named is T4, ERG (Homo sapiens, UniProt P11308 1-479).
T4 sequence: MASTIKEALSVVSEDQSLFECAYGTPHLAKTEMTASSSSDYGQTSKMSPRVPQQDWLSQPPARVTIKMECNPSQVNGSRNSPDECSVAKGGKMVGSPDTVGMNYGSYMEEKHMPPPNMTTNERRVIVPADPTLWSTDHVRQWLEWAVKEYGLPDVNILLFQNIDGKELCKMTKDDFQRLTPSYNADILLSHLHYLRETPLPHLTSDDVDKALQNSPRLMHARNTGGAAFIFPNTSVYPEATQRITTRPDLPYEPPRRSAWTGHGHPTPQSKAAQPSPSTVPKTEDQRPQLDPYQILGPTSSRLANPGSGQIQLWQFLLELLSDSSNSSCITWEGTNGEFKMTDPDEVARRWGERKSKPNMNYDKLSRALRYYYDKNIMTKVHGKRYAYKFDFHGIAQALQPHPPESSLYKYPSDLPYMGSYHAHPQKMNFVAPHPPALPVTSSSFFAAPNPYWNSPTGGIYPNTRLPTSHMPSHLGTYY
Put shortly:
as §1

The target of assay [5] is ELF1 (Homo sapiens, UniProt P32519 1-619). The essentials: as §1
Sequence of ELF1 (P32519 whole entry): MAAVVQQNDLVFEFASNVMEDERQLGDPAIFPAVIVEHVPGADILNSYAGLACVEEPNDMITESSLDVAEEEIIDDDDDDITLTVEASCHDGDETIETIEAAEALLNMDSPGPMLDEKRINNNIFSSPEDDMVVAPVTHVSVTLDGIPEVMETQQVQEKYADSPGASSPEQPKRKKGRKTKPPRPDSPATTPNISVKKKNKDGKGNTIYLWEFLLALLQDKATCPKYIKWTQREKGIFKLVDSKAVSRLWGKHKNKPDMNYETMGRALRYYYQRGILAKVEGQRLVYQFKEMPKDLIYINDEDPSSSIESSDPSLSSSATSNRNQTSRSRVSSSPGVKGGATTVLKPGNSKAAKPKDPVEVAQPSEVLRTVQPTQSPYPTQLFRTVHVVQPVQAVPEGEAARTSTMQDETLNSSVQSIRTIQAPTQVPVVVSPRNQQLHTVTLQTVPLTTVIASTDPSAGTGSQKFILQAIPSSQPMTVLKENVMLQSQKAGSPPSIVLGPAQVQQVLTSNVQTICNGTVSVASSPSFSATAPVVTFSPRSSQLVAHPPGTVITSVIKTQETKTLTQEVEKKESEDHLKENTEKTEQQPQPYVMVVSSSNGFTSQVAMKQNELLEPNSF
In assay [6] the target is T5, EHF (Homo sapiens, UniProt Q9NZC4 1-300).
T5 sequence: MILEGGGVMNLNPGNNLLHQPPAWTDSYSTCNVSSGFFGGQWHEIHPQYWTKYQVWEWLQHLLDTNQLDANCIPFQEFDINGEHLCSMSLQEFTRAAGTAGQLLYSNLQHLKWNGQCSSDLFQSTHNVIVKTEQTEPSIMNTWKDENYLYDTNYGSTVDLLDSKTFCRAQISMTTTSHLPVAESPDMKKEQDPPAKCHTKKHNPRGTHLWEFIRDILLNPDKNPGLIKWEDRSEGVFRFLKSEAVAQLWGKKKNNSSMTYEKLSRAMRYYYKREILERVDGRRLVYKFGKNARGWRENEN
The essentials: as §1

For assay [7], the target named is SPI1 (Homo sapiens, UniProt P17947 1-270). Put shortly:
as §1

Assay [8] deals with SPIB (Homo sapiens, UniProt Q01892 1-262). Put shortly: as §1
Sequence of SPIB (Q01892 whole entry): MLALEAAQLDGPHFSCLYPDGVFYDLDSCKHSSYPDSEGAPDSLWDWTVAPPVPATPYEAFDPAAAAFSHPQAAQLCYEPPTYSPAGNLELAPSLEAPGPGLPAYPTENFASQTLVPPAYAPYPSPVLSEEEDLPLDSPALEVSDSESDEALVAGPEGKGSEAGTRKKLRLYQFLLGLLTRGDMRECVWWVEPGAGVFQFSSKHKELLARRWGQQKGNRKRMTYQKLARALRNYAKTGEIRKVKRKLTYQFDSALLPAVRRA
Assay [9] has as its target T6, ELK3 (Homo sapiens, UniProt P41970 1-407).
T6 sequence: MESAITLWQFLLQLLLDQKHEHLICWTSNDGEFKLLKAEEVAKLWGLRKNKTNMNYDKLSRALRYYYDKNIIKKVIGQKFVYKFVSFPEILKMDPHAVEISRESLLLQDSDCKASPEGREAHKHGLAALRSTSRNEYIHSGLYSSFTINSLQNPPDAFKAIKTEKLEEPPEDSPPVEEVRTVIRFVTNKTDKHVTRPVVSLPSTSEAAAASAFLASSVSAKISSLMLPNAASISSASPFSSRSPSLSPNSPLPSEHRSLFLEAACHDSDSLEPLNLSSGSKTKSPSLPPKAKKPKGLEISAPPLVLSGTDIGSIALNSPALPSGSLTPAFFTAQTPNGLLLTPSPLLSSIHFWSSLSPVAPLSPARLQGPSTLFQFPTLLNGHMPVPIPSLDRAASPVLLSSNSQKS
Put shortly: as §1

On to CCACTA, for which the binding signal in assay [1] is 1.1 fold enrichment (6-mer frequency, TF over GST control); in assay [2], 1.14 fold enrichment (6-mer frequency, TF over GST control); in assay [3], 1.14 fold enrichment (6-mer frequency, TF over GST control); in assay [4] it was 1.08 fold enrichment (6-mer frequency, TF over GST control); in assay [5], 1.13 fold enrichment (6-mer frequency, TF over GST control); in assay [6] it was 1.06 fold enrichment (6-mer frequency, TF over GST control). Also, the binding signal in [7] was 1.04 fold enrichment (6-mer frequency, TF over GST control); in [8], 1.04 fold enrichment (6-mer frequency, TF over GST control); in [9], 1.22 fold enrichment (6-mer frequency, TF over GST control).
With GTTCTT, the binding signal was 1.19 fold enrichment (6-mer frequency, TF over GST control) in assay [1]; 1.22 fold enrichment (6-mer frequency, TF over GST control) in assay [2]; 1.09 fold enrichment (6-mer frequency, TF over GST control) in assay [3]; 1.19 fold enrichment (6-mer frequency, TF over GST control) in [4]; 1.18 fold enrichment (6-mer frequency, TF over GST control) in [5]; 1.08 fold enrichment (6-mer frequency, TF over GST control) in assay [6]. Moreover, the binding signal was 1.09 fold enrichment (6-mer frequency, TF over GST control) in assay [7]; 1.17 fold enrichment (6-mer frequency, TF over GST control) in [8]; 1.35 fold enrichment (6-mer frequency, TF over GST control) in assay [9].
In the case of ATACAT, the binding signal in [1] was 1.31 fold enrichment (6-mer frequency, TF over GST control); in [2] it was 1.15 fold enrichment (6-mer frequency, TF over GST control); in assay [3], 1.25 fold enrichment (6-mer frequency, TF over GST control); in assay [4], 1.34 fold enrichment (6-mer frequency, TF over GST control); in assay [5] it was 1.24 fold enrichment (6-mer frequency, TF over GST control); in assay [6], 1.21 fold enrichment (6-mer frequency, TF over GST control). The binding signal in [7] was 1.2 fold enrichment (6-mer frequency, TF over GST control); in assay [8] it was 1.26 fold enrichment (6-mer frequency, TF over GST control); in assay [9], 1.32 fold enrichment (6-mer frequency, TF over GST control).
In the case of TCCGCA, the binding signal is 2.2 fold enrichment (6-mer frequency, TF over GST control) in assay [1]; 2.22 fold enrichment (6-mer frequency, TF over GST control) in assay [2]; 2.07 fold enrichment (6-mer frequency, TF over GST control) in assay [3]; 2.03 fold enrichment (6-mer frequency, TF over GST control) in assay [4]; 2.01 fold enrichment (6-mer frequency, TF over GST control) in assay [5]; 2.03 fold enrichment (6-mer frequency, TF over GST control) in assay [6]. The binding signal in assay [7] is 2.85 fold enrichment (6-mer frequency, TF over GST control); in assay [8] it was 2.18 fold enrichment (6-mer frequency, TF over GST control); in [9], 2.24 fold enrichment (6-mer frequency, TF over GST control).
On to AATTTC, for which the binding signal in assay [1] was 1.65 fold enrichment (6-mer frequency, TF over GST control); in [2] it was 1.59 fold enrichment (6-mer frequency, TF over GST control); in assay [3] it was 1.75 fold enrichment (6-mer frequency, TF over GST control); in assay [4], 1.94 fold enrichment (6-mer frequency, TF over GST control); in assay [5], 1.6 fold enrichment (6-mer frequency, TF over GST control); in assay [6], 1.77 fold enrichment (6-mer frequency, TF over GST control). In addition, the binding signal in [7] was 1.47 fold enrichment (6-mer frequency, TF over GST control); in assay [8], 1.85 fold enrichment (6-mer frequency, TF over GST control); in assay [9], 1.79 fold enrichment (6-mer frequency, TF over GST control).
As for ATTGTT, the binding signal in assay [1] was 1.49 fold enrichment (6-mer frequency, TF over GST control); in assay [2] it was 1.42 fold enrichment (6-mer frequency, TF over GST control); in [3], 1.55 fold enrichment (6-mer frequency, TF over GST control); in assay [4], 1.48 fold enrichment (6-mer frequency, TF over GST control); in assay [5], 1.38 fold enrichment (6-mer frequency, TF over GST control); in assay [6] it was 1.53 fold enrichment (6-mer frequency, TF over GST control). For the same sequence, the binding signal in assay [7] is 1.45 fold enrichment (6-mer frequency, TF over GST control); in assay [8], 1.57 fold enrichment (6-mer frequency, TF over GST control); in assay [9] it was 1.55 fold enrichment (6-mer frequency, TF over GST control).
For the sequence ACAATA, the binding signal was 1.13 fold enrichment (6-mer frequency, TF over GST control) in [1]; 1.12 fold enrichment (6-mer frequency, TF over GST control) in [2]; 1.29 fold enrichment (6-mer frequency, TF over GST control) in assay [3]; 1.13 fold enrichment (6-mer frequency, TF over GST control) in [4]; 1.1 fold enrichment (6-mer frequency, TF over GST control) in [5]; 1.16 fold enrichment (6-mer frequency, TF over GST control) in assay [6]. In addition, the binding signal in [7] was 1.16 fold enrichment (6-mer frequency, TF over GST control); in [8] it was 1.2 fold enrichment (6-mer frequency, TF over GST control); in assay [9], 1.23 fold enrichment (6-mer frequency, TF over GST control).
